One may read the inhibition as the change of the read-out against control, counted positive when it falls.

Consider 16 molecules from PubChem BioAssay.

For some of these results: Entries with a potency or affinity are not part of this list. The source made the active and inactive calls.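 The calls were made as follows, unless noted: active = compound raising the membrane signal above positive-control mean plus 3 SD in both repeats, and a primary screen hit; inactive = the rest.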

Assay [1] deals with TRPC4 beta (transient receptor potential cation channel C4), mouse. The assay can be described thus: activators of mouse TRPC4 channel, confirmation, cell-based, Fluo4 calcium, HEK293 TRPC4beta/mu-opioid, duplicates, 10 µM (AID 2426;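 active = fluorescence ratio normalized to control raised more than 50% in primary screen plus both repeat runs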). As to conditions: Fluo4 calcium fluorescence, at 10 µM; hits give high values.
Assay [2] deals with transient receptor potential cation channel C4 beta (TRPC4), mouse. The assay can be described thus: activators of mouse TRPC4 channel, confirmation, cell-based, second round, Fluo4, HEK293 TRPC4beta/mu-opioid, 1 µM (AID 2461;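 active = primary screen active and over 50% activation in each of two duplicate runs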). As to conditions: Fluo4 calcium fluorescence, at 1 µM; hits give high values.
Assay [3] has as its system TRPC4 (transient receptor potential cation channel C4 beta), mouse. The assay is described as follows: positive allosteric modulators of mouse TRPC4, confirmation, cell-based, second round, Fluo-4, HEK293 TRPC4beta/mu-opioid, 1 µM (AID 2554;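 active = primary screen hit whose fluorescence ratio, in both repeats, exceeds the weak agonist control mean by 3 SD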). Conditions: DAMGO EC20, Fluo-4 calcium flux, at 1 µM; hits give high values. (Calcium flux is commonly read through the fluorescence of an indicator in the cells.)

The test system of assay [4] is TRPC4 beta (transient receptor potential cation channel C4), mouse. The assay can be described thus: positive allosteric modulators of mouse TRPC4, confirmation, cell-based, Fluo-4, HEK293 TRPC4beta/mu-opioid (AID 2555;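 active = primary screen hit whose calcium fluorescence ratio, in both repeats, exceeds the weak agonist control mean by 3 SD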). As to conditions: DAMGO EC20, Fluo-4 calcium flux, at 10 µM; hits give high values.
Assay [5] concerns the target Short transient receptor potential channel 4 (Mus musculus) (UniProt Q9QUQ5). The assay is described as follows: inhibitors of mouse TRPC4 channel, confirmation, cell-based, Fluo4, HEK293 TRPC4beta/mu-opioid (AID 2636;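 active = calcium signal cut by more than 3 SD below the full-agonist control yet still positive, in both repeats and the earlier primary screen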). As to conditions: DAMGO, Fluo4 calcium flux, at 10 µM; hits give high values.
The target is the same in assay [6]. The assay is described as follows: inhibitors of mouse TRPC4 channel, confirmation, cell-based, second round, Fluo4, HEK293 TRPC4beta/mu-opioid, 1 µM (AID 2637;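 active = calcium signal ratio cut to more than 3 SD under the fully stimulated control mean yet still positive, in both repeats and the primary screen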;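 as to inhibition: percent of integrated ratio relative to wells lacking test compound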). As to conditions: Fluo4 calcium flux, DAMGO, at 1 µM; hits give high values.
The target is the same in assay [7]. The assay can be described thus: mouse TRPC4 channel activators, dose response, cell-based, HEK293 TRPC4/mu-opioid, Fluo-4 calcium (AID 434937;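 active = primary screen activator hit with a dose response curve and TRPC4 channel activation at any tested dose; inactive = no activation, no dose response, or not a primary hit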).
For assay [8] the target is unchanged. The assay can be described thus: TRPC4 positive allosteric modulators, dose response, cell-based, HEK293 TRPC4/mu-opioid, Fluo-4 calcium, EC20 DAMGO (AID 434941;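 active = earlier screen potentiator hit that boosts the TRPC4 ion channel at some dose, with a dose response; inactive = no potentiation, no dose response, or not a prior hit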;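 also: calcium entry triggered by an EC20 dose of DAMGO at the co-expressed mu-opioid receptor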).
Assay [9] has as its target Short transient receptor potential channel 6 (Mus musculus) (UniProt Q61143). The assay is described as follows: inhibition of mouse TRPC6 channel, confirmation, selectivity assay for TRPC4 inhibitor project, cell-based, HEK293, membrane potential dye, duplicate (AID 434948;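 active = active in primary screen and both duplicates, each dropping signal beyond three positive-control SD with fluorescence still positive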). As to conditions: HEK293 TRPC6, membrane potential dye fluorescence, at 10 µM, stimulated with maximal-effect acetylcholine; hits give high values.

For assay [10] the target is unchanged. The assay can be described thus: activation of mouse TRPC6 channel, confirmation, selectivity assay for TRPC4 activator project, cell-based, HEK293, membrane potential dye, duplicate (AID 434950;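 active = membrane potential signal rise above negative control mean plus 3 SD in both duplicates, also active in the earlier TRPC4 screen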). Conditions: HEK293 TRPC6, membrane potential fluorescence, at 10 µM; hits give high values.
For assay [11] the target is unchanged. The assay is described as follows: TRPC6 potentiation by TRPC4 potentiator hits, confirmation, selectivity assay for TRPC4 potentiator project, HEK293 cells, membrane potential dye, duplicate (AID 434952). Conditions: HEK293 TRPC6, membrane potential dye fluorescence, at 10 µM, maximal acetylcholine added after compound; hits give high values.
Assay [12] concerns the target Short transient receptor potential channel 4 (Mus musculus) (UniProt Q9QUQ5). The assay can be described thus: calcium flux activators in TRPC4/5HT1a cells, counter-screen for TRPC4 activator project, cell-based, second counter screen, HEK293 TRPC4/5HT1a, Fluo-4 (AID 434977;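 active = calcium signal rise above buffer-control mean plus 5 SD in both duplicates, and also a hit in the primary screen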). Conditions: Fluo-4 calcium flux, at 10 µM; hits give high values.
A short description of assay [13]: calcium flux inhibitors in TRPC4/5HT1a cells, confirmation, counter-screen for TRPC4 inhibitor project, cell-based, second counter screen, HEK293 TRPC4/5HT1a, Fluo-4 (AID 434978;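 active = primary screen active whose calcium signal fell more than 3 SD beyond the full-serotonin control mean in both duplicate plates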;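 as to outcome: serotonin given first at submaximal then at maximal dose after compound preincubation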). As to conditions: Fluo-4 calcium flux, at 10 µM, serotonin added to trigger calcium flux; hits give high values.
Assay [14] relates to TRPC4 (mouse), co-expressed with 5HT1a in HEK293. The assay can be described thus: calcium flux potentiators in TRPC4/5HT1a cells, confirmation, counter-screen for TRPC4 potentiator project, cell-based, second counter screen, HEK293 TRPC4/5HT1a, Fluo-4 (AID 434979;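 active = signal rise over 3 SD above mean of control wells given weak agonist, in both repeats and first screen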). As to conditions: Fluo-4 calcium flux, at 10 µM, serotonin added at its EC20 dose; hits give high values.
A short description of assay [15]: calcium flux activation in mu-opioid HEK293 cells, confirmation, counter-screen for TRPC4 activator project, cell-based, HEK293 mu-opioid receptor line (AID 449723;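 active = hit in primary screen, with calcium signal over 5 SD above buffer well mean in both duplicates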;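 also: counter screen cells carry the mu-opioid receptor alone and lack TRPC4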). As to conditions: Fluo-4 calcium fluorescence, at 10 µM; hits give high values.
A short description of assay [16]: calcium flux enhancement in mu-opioid HEK293 cells, confirmation, counter-screen for TRPC4 allosteric potentiator project, cell-based, HEK293 mu-opioid receptor line (AID 449724;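 active = calcium signal rise more than 3 SD above the low-dose agonist control mean, in both duplicate plates and the primary screen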;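 also: HEK293 cells carrying mu-opioid receptor only with no TRPC4 channel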). Conditions: Fluo-4 calcium flux, at 10 µM, compound added before EC20 DAMGO stimulus; hits give high values.

Chain of Short transient receptor potential channel 6 (Mus musculus) (Q61143 whole entry, looked up): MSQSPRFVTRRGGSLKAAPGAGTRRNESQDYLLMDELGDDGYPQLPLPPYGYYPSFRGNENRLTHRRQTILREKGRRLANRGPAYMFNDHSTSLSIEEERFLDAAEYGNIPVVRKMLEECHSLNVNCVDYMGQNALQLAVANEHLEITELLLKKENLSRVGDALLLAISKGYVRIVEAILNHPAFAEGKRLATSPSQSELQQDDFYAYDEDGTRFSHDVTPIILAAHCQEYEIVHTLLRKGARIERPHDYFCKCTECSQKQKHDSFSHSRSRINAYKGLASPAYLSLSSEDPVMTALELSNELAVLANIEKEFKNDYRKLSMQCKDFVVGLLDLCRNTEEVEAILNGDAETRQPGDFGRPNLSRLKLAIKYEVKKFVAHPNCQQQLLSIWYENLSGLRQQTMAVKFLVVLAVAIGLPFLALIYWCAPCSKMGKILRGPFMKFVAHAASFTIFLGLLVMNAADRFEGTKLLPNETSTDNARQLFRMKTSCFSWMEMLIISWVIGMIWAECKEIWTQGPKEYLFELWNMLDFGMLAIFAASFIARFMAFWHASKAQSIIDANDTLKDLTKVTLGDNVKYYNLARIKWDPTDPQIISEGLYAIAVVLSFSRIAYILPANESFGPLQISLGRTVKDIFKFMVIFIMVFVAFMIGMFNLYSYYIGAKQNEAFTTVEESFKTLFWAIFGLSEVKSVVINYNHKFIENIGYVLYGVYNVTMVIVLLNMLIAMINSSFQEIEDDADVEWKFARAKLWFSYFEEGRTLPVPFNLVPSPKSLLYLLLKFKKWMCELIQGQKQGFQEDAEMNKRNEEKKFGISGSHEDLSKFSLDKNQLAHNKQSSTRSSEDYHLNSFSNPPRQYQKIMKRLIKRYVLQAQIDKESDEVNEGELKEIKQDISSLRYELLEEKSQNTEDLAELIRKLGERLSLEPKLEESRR
Chain of Short transient receptor potential channel 4 (Mus musculus) (Q9QUQ5 whole entry, looked up): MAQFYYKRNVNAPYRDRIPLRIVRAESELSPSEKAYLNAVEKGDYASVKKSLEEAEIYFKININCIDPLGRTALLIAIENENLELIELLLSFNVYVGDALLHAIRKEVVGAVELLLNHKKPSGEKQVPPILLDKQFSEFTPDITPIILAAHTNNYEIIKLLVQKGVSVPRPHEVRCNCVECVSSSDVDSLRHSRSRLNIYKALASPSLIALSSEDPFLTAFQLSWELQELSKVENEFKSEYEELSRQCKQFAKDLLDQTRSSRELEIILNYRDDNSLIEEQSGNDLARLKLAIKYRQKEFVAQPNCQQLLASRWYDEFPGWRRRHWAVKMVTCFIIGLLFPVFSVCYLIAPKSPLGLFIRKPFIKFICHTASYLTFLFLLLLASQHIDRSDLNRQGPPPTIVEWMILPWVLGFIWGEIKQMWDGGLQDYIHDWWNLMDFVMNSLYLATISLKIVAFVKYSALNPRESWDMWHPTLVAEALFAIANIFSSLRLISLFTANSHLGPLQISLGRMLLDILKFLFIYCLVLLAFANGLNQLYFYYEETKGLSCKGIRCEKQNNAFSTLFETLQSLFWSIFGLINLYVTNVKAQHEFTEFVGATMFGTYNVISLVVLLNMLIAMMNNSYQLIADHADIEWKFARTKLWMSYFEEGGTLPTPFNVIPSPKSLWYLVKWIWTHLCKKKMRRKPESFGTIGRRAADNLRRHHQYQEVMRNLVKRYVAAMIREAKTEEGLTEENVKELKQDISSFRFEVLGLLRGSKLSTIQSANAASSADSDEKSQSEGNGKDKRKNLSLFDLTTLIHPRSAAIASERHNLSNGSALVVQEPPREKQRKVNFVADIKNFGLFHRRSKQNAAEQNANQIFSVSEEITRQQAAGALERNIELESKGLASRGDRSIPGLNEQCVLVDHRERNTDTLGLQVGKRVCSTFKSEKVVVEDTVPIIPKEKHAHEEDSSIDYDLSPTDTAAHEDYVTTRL

On to `Cc1ccc(-c2c[n+](Cc3cccc(Cl)c3)c3n2CCC3)cc1`, for which the result in assay [1], in assay [2], in [3], in assay [4], in [7] and in assay [8] was inactive. In addition, the outcome in [9], in assay [10], in assay [11], in [12], in assay [14] and in [15] was inactive. In addition, the outcome in assay [16] was inactive. The inhibition in [5] is 93% (active); in assay [6] it was 76% (active); in assay [13], 14.8% (active).
`CCC(C)NCCOCCOc1ccccc1-c1ccccc1` (stereo unspecified): the outcome in assay [1], in [2], in [3], in assay [4], in assay [6] and in [7] was inactive. In addition, the result in [8], in assay [9], in [10], in assay [11], in assay [12] and in assay [14] was inactive. Besides, the result in assay [15] and in assay [16] was inactive. Also, the inhibition is 77% (active) in assay [5] and 36.9% (active) in [13].
In the case of `NS(=O)(=O)c1ccc(CCNCc2ccccc2OCc2ccc(Cl)cc2)cc1`, the outcome in assay [1], in assay [2], in assay [3], in assay [4], in assay [7] and in [8] was inactive. Besides, the result in [9], in assay [10], in [11], in [12], in assay [14] and in [15] was inactive. For the same molecule, the result in [16] was inactive. Also, the inhibition was 87% (active) in [5], 54% (active) in [6] and 31.3% (active) in [13].
Regarding `Cc1ccc(CSc2nc(-c3ccccc3)c(C#N)c(=O)[nH]2)cc1`, the outcome in [1], in [2], in assay [3], in [4], in assay [5] and in assay [7] was inactive. Further, the result in [8], in assay [9], in [10], in assay [11], in assay [12] and in [14] was inactive. Also, the outcome in [15] and in assay [16] was inactive. Moreover, the inhibition in [6] was 49% (active); in [13], 12% (active).
For `CC(=O)Nc1cccc(C(=O)NCC2(N3CCCCC3)CCCCC2)c1`, the result in assay [1], in [2], in [3], in assay [4], in [6] and in assay [7] was inactive. Besides, the outcome in [8], in assay [9], in [10], in [11], in assay [12] and in assay [13] was inactive. Also, the outcome in assay [14], in assay [15] and in assay [16] was inactive. Also, the inhibition in assay [5] is 89% (active).
For the molecule `O=c1c2ccccc2nc(SCc2ccc([N+](=O)[O-])cc2)n1CCCO`, the result in [1], in assay [2], in assay [3], in [4], in assay [7] and in assay [8] was inactive. The outcome in assay [9], in assay [10], in assay [11], in assay [12], in assay [14] and in assay [15] was inactive. Besides, the outcome in assay [16] was inactive. Moreover, the inhibition was 90% (active) in assay [5], 68% (active) in assay [6] and 19.5% (active) in [13].
For `CC(=O)N1CCN(c2ccccc2NC(=O)c2cccs2)CC1`, the result in assay [1], in assay [2], in [3], in assay [4], in assay [7] and in assay [8] was inactive. The result in [9], in [10], in assay [11], in [12], in [13] and in assay [14] was inactive. Moreover, the result in assay [15] and in [16] was inactive. Also, the inhibition is 76% (active) in assay [5] and 43% (active) in assay [6].
On to `C=CCOc1ccc(C2CC(C)=NN2c2ccccc2)cc1` (stereo unspecified), for which the outcome in assay [1], in assay [2], in assay [3], in assay [4], in assay [7] and in [8] was inactive. Besides, the molecule was classed as inactive in assay [9], in [10], in assay [11], in assay [12], in assay [14] and in assay [15]. Also, in assay [16], the result was inactive. For the same molecule, the inhibition in [5] is 84% (active); in [6], 44% (active); in assay [13], 32% (active).
For `Oc1ccc(Nc2nc(N3CCCC3)c3ccccc3n2)cc1`, the outcome in assay [1], in assay [2], in assay [3], in assay [4], in assay [6] and in assay [7] was inactive. In addition, the outcome in assay [8], in [10], in [11], in assay [12], in [14] and in assay [15] was inactive. For the same molecule, the result in assay [16] was inactive. For the same molecule, the inhibition is 95% (active) in assay [5], 39.5% (active) in [9] and 36.8% (active) in assay [13].
Consider `CNc1nc(NCc2ccccc2)c2ccccc2n1`, for which the result in assay [1], in assay [2], in [3], in assay [4], in assay [5] and in assay [7] was inactive. Moreover, the outcome in assay [8], in assay [10], in assay [11], in assay [12], in assay [14] and in assay [15] was inactive. Further, in assay [16], the outcome was inactive. The inhibition in assay [6] is 69% (active); in assay [9], 50.5% (active); in assay [13] it was 26.9% (active).
For `Cc1nn(C(=O)c2cccnc2)c(C)c1Sc1ccccc1`, the result in assay [1], in assay [2], in assay [3], in assay [4], in [6] and in assay [7] was inactive. Further, the result in assay [8], in assay [9], in [10], in assay [11], in assay [12] and in assay [14] was inactive. Moreover, the outcome in assay [15] and in [16] was inactive. The inhibition in assay [5] is 92% (active); in [13], 16.5% (active).
With `CC(=O)Oc1ccc(/C=C(\NC(=O)c2ccco2)C(=O)NCc2ccccc2)cc1`, the outcome in [1], in [2], in assay [3], in assay [4], in assay [6] and in assay [7] was inactive. Besides, the outcome in assay [8], in assay [9], in assay [10], in assay [11], in [12] and in [14] was inactive. Besides, the result in assay [15] and in assay [16] was inactive. For the same molecule, the figures for the inhibition in [5] and in assay [13] were 82% (active) and 44.5% (active), respectively.
Consider `COc1ccc(O)c(C(=O)c2cnc3c(c2)c(=O)[nH]c(=O)n3C)c1`, for which the outcome in assay [1], in [2], in assay [3], in assay [4], in [7] and in assay [8] was inactive. Further, the result in assay [9], in assay [10], in assay [11], in [12], in assay [14] and in [15] was inactive. Further, in [16], the outcome was inactive. The inhibition is 92% (active) in assay [5], 63% (active) in assay [6] and 20% (active) in assay [13].
Regarding `Cc1cccc2nc(CSc3ccc(Cl)cc3)cn12`, the outcome in assay [1], in [2], in [3], in [4], in assay [7] and in assay [8] was inactive. Also, the outcome in [9], in [10], in [11], in assay [12], in assay [14] and in assay [15] was inactive. Besides, the result in assay [16] was inactive. Moreover, the figures for the inhibition in assay [5], in assay [6] and in assay [13] were 90% (active), 52% (active) and 21.9% (active), respectively.
With `Clc1ccc(CN2C3=NCCN3c3ccccc32)cc1Cl`, the result in assay [1], in [2], in assay [3], in [4], in [5] and in [7] was inactive. Besides, the result in [8], in assay [9], in [10], in assay [11], in assay [12] and in assay [14] was inactive. Further, the outcome in assay [15] and in [16] was inactive. Besides, the inhibition in assay [6] is 65% (active); in [13], 20.3% (active).
Consider `Cc1cc(OCc2cc(C(=O)NCC3(C)COC3)no2)cc(C)c1Cl`, for which the result in assay [1], in assay [2], in [3], in [4], in assay [6] and in [7] was inactive. Further, the result in assay [8], in assay [9], in assay [10], in assay [11], in assay [12] and in assay [14] was inactive. For the same molecule, the outcome in [15] and in assay [16] was inactive. The inhibition is 66% (active) in assay [5] and 40.6% (active) in assay [13].
